Experimental data: ChEMBL document CHEMBL4513146, “CO-ADD screening of Karazin Kharkiv National University (Ukraine) compounds”
Results with a measured potency or affinity are listed apart.

What was measured:
Klebsiella pneumoniae = settings: Concentration 32 ug.mL-1;; ASSAY_TEST Inhibition of Bacterial Growth; detection method Absorption (OD600); MEDIA CAMHB; plate type 384well; NBS; CORNING #3640; time 18 hr
Candida albicans = settings: Concentration 32 ug.mL-1; ASSAY_TEST Inhibition of Fungal Growth; detection method Absorption (OD530)
Cryptococcus neoformans = settings: Concentration 32 ug.mL-1; ASSAY_TEST Inhibition of Fungal Growth; detection method Resazurin; Absorption (OD600-OD570); plate type 384well; NBS; CORNING #3640

SMILES	Inhibition (Klebsiella pneumoniae) [%]	Inhibition (Candida albicans) [%]	Inhibition (Cryptococcus neoformans) [%]
COc1ccc(NC(=O)Cn2nc3c(Sc4ccccc4)nc4ccccc4n3c2=O)cc1Cl	5.63	1.75	-17.25
O=C(Cn1nc2c(N3CCOCC3)nccn2c1=O)Nc1ccc(Br)cc1F	9.99	1.73	-5.04
CCc1cccc(NC(=O)Cn2nc3c(SC4CCCCC4)nccn3c2=O)c1	3.05	12	-17.3
CCOc1ccc(-n2ccn3c(SCC(=O)c4cccc(Cl)c4)nnc3c2=O)cc1	10.21	2.76	-7.79
Cc1cc(C)cc(N(Cc2ccccc2F)S(=O)(=O)c2cccn3c(C)nnc23)c1	2.04	1.9	-4.5
O=C(CSc1nnc2c(=O)n(-c3ccc(Br)cc3)ccn12)Nc1ccc(F)cc1	8.05	10.99	-11.61
CCc1nnc2c(SCC(=O)Nc3cccc(OC)c3)nc3ccccc3n12	3.16	3.37	-8.02
COC(=O)c1ccc(NC(=O)CSc2nnc3c4cc(-c5ccc(OC)cc5)nn4ccn23)cc1	13.79	0.37	-25.69
Cc1ccc(-c2ccc3nn(CC(=O)N4CCN(c5ccccc5)CC4)c(=O)n3n2)cc1C	1.81	0.84	-5.58
Cc1ccc(C)c(CN(c2ccc(F)c(F)c2)S(=O)(=O)c2cccn3cnnc23)c1	-0.76	1.83	-7.27
Cc1ccc(Sc2nccn3c(=O)n(CC(=O)N4CCN(c5ccc(F)cc5)CC4)nc23)c(C)c1	-6.63	1.39	-106.74
CCCc1nnc2c(=O)n(CC(=O)Nc3ccc(Br)cc3F)c3ccccc3n12	-10.52	6.6	-24.08
Cc1ccc(CNC(=O)Cn2nc3ccc(SC4CCCCC4)nn3c2=O)cc1	11.36	13.29	-15.57
CCCn1c(=O)c2sccc2n2c(=O)n(Cc3ccc(Cl)cc3)nc12	4.43	0.41	-22.99
CCCN(C)c1nccn2c(=O)n(CC(=O)Nc3cccc(Br)c3)nc12	8.58	1.99	-9.25
Cc1cc2nn(CC(=O)Nc3cc(F)cc(F)c3)c(=O)n2c(Nc2ccccc2C)n1	6.94	0.1	-12.73
CC(C)c1nnc2c(SCC(=O)Nc3ccccc3C(F)(F)F)nc3ccccc3n12	13.6	0.36	-15.63
O=C(Cn1nc2c(N3CCOCC3)nccn2c1=O)Nc1ccc(Cl)cc1F	19.61	2.13	-2.72
Cc1cc(Nc2ccc(F)cc2)nc2nn(CCc3ccccc3)c(=O)n12	16.97	1.44	-10.99
COC(=O)c1ccc(NC(=O)Cn2nc3c4sc(N5CCCC5)nc4ncn3c2=O)cc1	-7.74	1.38	-4.89
CCCN(C)c1nccn2c(=O)n(CC(=O)Nc3cccc(C(C)=O)c3)nc12	4.82	2.07	-8.37
Cc1nnc2ccc(S(=O)(=O)N(Cc3ccc(Cl)cc3)c3cccc(F)c3)cn12	9.13	3.61	-11.42
Cc1ccc(NC(=O)Cn2c(=O)c3nnc(C(C)C)n3c3ccccc32)cc1	2.07	1.19	-10.22
CC(C)c1nnc2c(=O)n(CC(=O)Nc3cccc(C#N)c3)c3ccccc3n12	14.72	2.88	-33.67
Cc1cccc(N(Cc2ccccc2F)S(=O)(=O)c2ccc3nncn3c2)c1	-1.12	0.03	-7.87
O=S(=O)(c1ccc2nncn2c1)N(Cc1cccc(Cl)c1)c1ccccc1	4.69	-1.59	-11.03
CC(C)NC(=O)CSc1nnc2c(=O)n(-c3ccccc3)ccn12	11.98	2.07	-5.87
CCOc1ccc(-c2nc(CSc3nc4ccccc4n4c(C)nnc34)c(C)o2)cc1	11.43	1.94	-16.17
